Assay results reported in the supplement of paper PMC10338343.
± gives the standard deviation. Whole data set: some 6,600 sequences, median “pre-steady-state target cleavage rate” near 0.07, cut for the highest 2% near 0.72. The sample holds the highest values, similar sequences and a random draw of the others, so the mix is not that of the screen.

test system: MIWI (PIWIL1) piRISC loaded with Kctd7 piRNA (30 nt); assay: pre-steady-state target cleavage rate (min^-1); MIWI and MILI are mouse PIWI proteins and EfPiwi is from a freshwater sponge; tags in brackets are library labels; higher = faster piRNA-guided slicing of the target; conditions: guide: Kctd7 piRNA 5'p-UGUUAAUCUCUCAGAGAAGGUGACAGUGAU; auxiliary factor: 500 nM mouse GTSF1
Procedure, shortened: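 Cleave-'n-Seq: a transcribed, DNA-blocked target RNA library (0.1 nM) was mixed with 1 nM active affinity-purified piRISC carrying one synthetic guide, with or without 500 nM GTSF1 partner protein, in HEPES–potassium acetate buffer at 33 °C for 0–8 or 0–960 min. Uncleaved targets were sequenced and normalised to depth and to weakly complementary targets. Three trials were pooled, and k3 was capped at 0.0001 min^-1. The pre-steady-state cleavage rate came from a burst-and-steady-state fit.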

Row | Sequence | pre-steady-state target cleavage rate
1 | AUCACUGUCAACCUUCUCUGAGAGAUUAACA | 0.269 ± 0.021
2 | UAGACUGUCACUUUCUCUGAGAGAUUAACA | 0.8 ± 0.043
3 | UAGUGUCUCAGCUUCUCUGAGAGAUUAACA | 0.437 ± 0.031
4 | UUCACUGUCACCUUCUCUGAGAGUUUUACA | 0.559 ± 0.12
5 | AUCACUGUCACCAUCUCUGUGAGAUUAACA | 0.259 ± 0.021
6 | UACAGUGUCAGCUUCUCUGAGAGAUUAACA | 0.622 ± 0.028
7 | AUCACUCUCACCUUCUCUGAGAGAUUAACA | 0.551 ± 0.029
8 | UAGACUGUGACCAUCUCUGAGAGAUUAACA | 0.359 ± 0.025
9 | AUCACUGUCACCUUCUCUGAGGGAUUAACA | 0.75 ± 0.041
10 | AUCACUGUCGACCUUCUCUGAGAGAUUAACA | 0.172 ± 0.017
11 | AUCACUGACACCUUCUCUGAGAGUUUAACA | 0.644 ± 0.16
12 | UUGACUGUCACCUUCUCUGAGAGAUUAAGA | 0.257 ± 0.034
13 | UAGUCUGUCACCAUCUCUGAGAGAUUAAGA | 0.0769 ± 0.013
14 | UAGUGACACACCAUCUCUGAGAGAUUAACA | 0.274 ± 0.027
15 | AUCACUGUCACCUUCUUCUGAGAGAUUAACA | 0.212 ± 0.046
16 | UAGACUGUCACCUGUCUCUGAGAGAUUAACA | 0.561 ± 0.036
17 | AUCAGACUCACCUUCUCUGAGAGAUUAAGA | 0.159 ± 0.028
18 | AGCACUGUCACCUUCUCUGAGAGAUUAACA | 0.765 ± 0.044
19 | UAGUCUGUCACCUUCUCUGAGAGAUUAACA [g2:g26:cont:t1A] | 0.631 ± 0.026
20 | UAGACUGUCUCCUUCUCUGAGAGAUUAACA | 0.662 ± 0.04
21 | AUCGACUGUCACCUUCUCUGAGAGAUUAACA | 0.821 ± 0.059
22 | UACACUGUCACCUUCUCUGAGAGAUAUUGA [g6:g28:cont:t1A] | 0.0488 ± 0.017
23 | UACACUGACACCUUCUCUGUGAGAUUAACA | 0.181 ± 0.019

Row | Sequence | pre-steady-state target cleavage rate
24 | UAGUGACUCACCUUCUCUGAUAGAUUAACA | 0.778 ± 0.035
25 | UAGUCUGUCACCUUGUCUGAGAGAUUUUGA | 0.197 ± 0.06
26 | UUCACUGUCACCUUCUCUCUCAGAUUAACA | 0.00363 ± 0.0035
27 | UACACUGUCUGCUUCUCUGAGAGAUUAACA | 0.708 ± 0.043
28 | AACACUGUCACGUUCUCUGAGAGAUUAACA | 0.71 ± 0.035
29 | AUUCACUGUCACCUUCUCUGAGAGAUUAACA | 0.737 ± 0.036
30 | UAGUGACUCACCUUCUGUGAGAGAUUAAGA | 0.088 ± 0.02
31 | UUCACUGUCACCUUCUCUGAGUAGAUUAACA | 0.0213 ± 0.0063
32 | UAGUGACUCACGUUCUCUGAGAGAUAAACA | 0.119 ± 0.022
33 | AUCACUGUCACCUUCUCUGAGAGAUUAACU [g2:g30:cont:t1U] | 0.526 ± 0.057
34 | UAGUGACAGUGCAUUCUCUGAGAGAUUAACA | 0.0141 ± 0.0028
35 | UAGACUGUCUGGUUCUCUGAGAGAUUAUGA | < 0.0001
36 | UAGACUGUCACCUUCUCUGAGAGAUUUACA | 0.369 ± 0.049
37 | AUCACUGUCACCUUCACUGAGAGAUUUUGA | 0.339 ± 0.082
38 | AUCUCUGUCACCUUGUCUGAGAGAUUAACA | 0.394 ± 0.06
39 | UUCACUGUCACCUUCUCUGUGAGAUUUACA | 0.158 ± 0.027
40 | UAGUCUGUCACCUUCUCUGAGACAUUAUCA | 0.0172 ± 0.0056
41 | UAGUGACUCACCUUCUCUGAGAGAUUAACC [g2:g23:cont:t1C] | 0.303 ± 0.032
42 | UAGACUCUCACCUUCUCUGAGAGAUUUUGA | 0.0479 ± 0.011
43 | UUCACCGUCACCUUCUCUGAGAGAUUAACA | 0.698 ± 0.03
44 | UACAACUGUCACCUUCUCUGAGAGAUUAACA | 0.744 ± 0.042
45 | UACACUGUCACCUUCUCUGAGUGAUUUACA | 0.0176 ± 0.0081
46 | GUCACUGUCACCUUCUCUGAGAGAUUAACA | 0.763 ± 0.04
